Bioassay records from PubChem.
p53 PUMA act: mutant p53 pathway reactivation. SW480 PUMA-promoter luciferase. activation, % at 9.98 µM. hit rate 1.5% among 28,000; in the data active means activation above about 52%; inconclusive means no clear call, values can overlap the other calls
ID4 SMM: binders of human ID4 protein; P47928; small molecule microarray, Flag-ID4 binding, fluorescence F/B; calls only; hit rate 1.2% among 31,000; call rule not given here;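 further: a binder raises fluorescence above local background on the spot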
STK33 kin inh: blocks human STK33 kinase activity; Q9BYT3; ADP-Glo luminescence, MBP substrate; inhibition, % at 12.5 µM; hit rate 0.44% among 27,000; AID 2322; in the data active means inhibition above about 20%; inconclusive means no clear call, values can overlap the other calls
Target sequence (Q9BYT3 whole entry, looked up): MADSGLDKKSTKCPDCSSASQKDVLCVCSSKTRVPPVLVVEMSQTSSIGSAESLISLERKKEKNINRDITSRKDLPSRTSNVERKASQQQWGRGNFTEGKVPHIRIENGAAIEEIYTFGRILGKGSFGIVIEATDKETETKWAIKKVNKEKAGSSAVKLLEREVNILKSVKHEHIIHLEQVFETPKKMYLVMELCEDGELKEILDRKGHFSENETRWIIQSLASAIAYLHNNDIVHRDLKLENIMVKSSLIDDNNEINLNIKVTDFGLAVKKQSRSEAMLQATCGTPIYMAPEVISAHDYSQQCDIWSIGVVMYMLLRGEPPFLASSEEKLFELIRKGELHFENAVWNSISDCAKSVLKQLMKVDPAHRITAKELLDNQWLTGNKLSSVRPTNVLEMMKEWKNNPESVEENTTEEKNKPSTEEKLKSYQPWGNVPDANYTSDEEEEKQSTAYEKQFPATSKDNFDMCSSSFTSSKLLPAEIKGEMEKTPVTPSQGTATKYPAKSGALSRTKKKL
Each line names hits and unclear results; the compound was inactive in the other large screens. The list is not random: actives were taken first. Their share in the collection is about 2%.

Cc1ccc(NC(=O)CSc2nnc(-c3ccc(Br)cc3)o2)cc1Cl	none
C=C(CO)[C@]1(O)C[C@@]2(C)C(=CC1=O)C=C[C@@H](O)[C@@H]2C	none (no result: ID4 SMM)
O=C(O)CNC(=O)CSc1ccc(Cl)cc1	none (no result: p53 PUMA act, ID4 SMM)
CN1C2=C(C(=O)CC(C)(C)C2)C(c2ccccc2OCC(=O)Nc2ccc(F)cc2)C2=C1CC(C)(C)CC2=O	none
COc1cc(/C=C/C(=O)CC(=O)/C=C/c2ccc(O)c(OC)c2)ccc1O	STK33 kin inh 117 (no result: p53 PUMA act)
CC(=O)Nc1sc2c(c1C(=O)O)CCc1ccccc1-2	none (no result: STK33 kin inh)
Cc1cccc(-c2nnc(SCC(=O)Nc3ccc(Br)cc3F)o2)c1	p53 PUMA act 80
O=C(Nc1cccc(NC(=O)c2ncn[nH]2)c1)c1cccc(Cl)c1	STK33 kin inh 31.8
Cc1ccc(-c2noc(CSc3nc(C)cc(C)n3)n2)cc1	p53 PUMA act 63
N#Cc1cc2c(nc1SCC(=O)Nc1ccccc1C(F)(F)F)CCC2	p53 PUMA act 111
O=c1cc(-c2ccccc2)oc2cccc(O)c12	none (no result: p53 PUMA act)
O=C1O[C@@H](c2ccccc2)[C@@H](c2ccccc2)N2[C@@H](c3ccccc3OCCO)[C@]3(C(=O)Nc4ccc(C#CCCO)cc43)[C@@H](C(=O)N3CCN(c4ncccn4)CC3)[C@H]12	none (no result: p53 PUMA act)
COc1ccc(-c2cc(C(=O)OCc3ccco3)c3ccccc3n2)cc1OC	none
NC(=O)CSc1ncn(-c2ccccc2)n1	none
CCc1cc2c(SCC(N)=O)ncnc2s1	none
CC(C)C1NC(=S)NC2=C1CCCC2 (configuration not stated)	none (no result: STK33 kin inh)
COc1ccc([C@@H]2CC(=O)c3c(O)cc(O)cc3O2)cc1O	none (no result: ID4 SMM)
O=C(c1ccc(F)cc1)n1nc(-c2ccc(Cl)cc2)nc1NCc1ccco1	p53 PUMA act 150
O=C1c2ccc(O)cc2C(=O)c2ccc(O)cc21	STK33 kin inh 34
C[C@@H]1CN([C@H](C)CO)C(=O)c2cc(C#Cc3ccccn3)cnc2O[C@@H]1CN(C)Cc1cccnc1	none (no result: ID4 SMM, STK33 kin inh)
CCCCN1C(=O)[C@H]2Cc3c([nH]c4ccccc34)[C@H](c3ccc(OC)cc3)N2C1=O	none
COc1ccc(NC(=O)c2ccco2)cc1NC(=S)NC(=O)c1cc2ccccc2o1	none
CC(C)C#Cc1cnc2c(c1)C(=O)N([C@@H](C)CO)C[C@H](C)[C@@H](CN(C)C(=O)c1cccnc1)O2	none (no result: STK33 kin inh)
COc1ccc(NC(=O)CCn2cnc3ccccc3c2=O)cc1OC	none
CC1(C)CC[C@]2(C(=O)O)CC[C@]3(C)C(=CCC4[C@@]5(C)CC[C@H](O[C@@H]6O[C@H](CO)[C@@H](O)[C@H](O)[C@H]6O)C(C)(C)C5CC[C@]43C)[C@@H]2C1 (some centres not stated)	none (no result: p53 PUMA act, ID4 SMM)
O=C(COc1ccc2ccccc2c1Br)NCc1ccco1	p53 PUMA act 85.4
CCN(CC)S(=O)(=O)c1ccc(Cl)c(C(=O)Oc2ccc(C)c(C)c2)c1	none (no result: p53 PUMA act, ID4 SMM)
CCOc1cccc2cc(C(=O)NCc3cccnc3)c(=O)oc12	none
COc1ccccc1NC(=O)CSc1nc(C)cc(C(F)(F)F)n1	none
COc1ccc(OCC(=O)Nc2cc(OC)ccc2OC)cc1	none
O=C1O[C@H](c2ccccc2)[C@H](c2ccccc2)N2[C@H]1[C@@H](C(=O)N1CCCCCCC1)[C@]1(C(=O)Nc3ccc(C#CC4(O)CCCCCC4)cc31)[C@H]2c1ccccc1OCCO	STK33 kin inh 21 (no result: p53 PUMA act)
CCCCc1c(-c2ccc(OC)cc2)[nH]c2nccnc12	none (no result: p53 PUMA act)
CC(C)n1cnc2c(Nc3cccc(Cl)c3)nc(NCCO)nc21	STK33 kin inh 89.7 (no result: ID4 SMM)
CCn1c(NCc2ccccc2O)nc2ccccc21	p53 PUMA act 62
Cc1cc(=O)oc2cc(NC(=S)NCc3cccnc3)ccc12	p53 PUMA act 75, ID4 SMM active
Cc1ccc(S(=O)(=O)N[C@H](Cc2ccccc2)C(=O)CCl)cc1	none (no result: ID4 SMM)
Cc1cc(C)n2c(Nc3cccc(C(F)(F)F)c3)c(-c3ccc(O)cc3)nc2n1	none (no result: STK33 kin inh)
CCOc1ccccc1C(=O)Nc1ccc(S(=O)(=O)Nc2nc(C)cc(C)n2)cc1	none
COc1ccc(NC(=O)NCc2ccc(C(=O)O)cc2)c(OC)c1	ID4 SMM active
COc1ccc(OCC(=O)Nc2cccc(-c3cnc4ccccc4n3)c2)cc1	p53 PUMA act 92
COC(=O)c1c(NC(=O)COc2cccc(Cl)c2)sc2c1CCC2	none
C=CCn1c(NCc2cc(C)ccc2O)nc2ccccc21	none (no result: p53 PUMA act, ID4 SMM)
O=S(=O)(NCCNC/C=C/c1ccc(Br)cc1)c1cccc2cnccc12	STK33 kin inh 79 (no result: ID4 SMM)
CC(=O)O[C@@H]1C=C[C@@]2(C)C(C[C@@H](OC(C)=O)[C@@]3(C)C4=CC(=O)O[C@@H](c5ccoc5)[C@]4(C)CCC23)C1(C)C (some centres not stated)	none (no result: p53 PUMA act, ID4 SMM)
CN(CCOC(=O)Nc1cccc(Cl)c1)c1ccc(C#N)cn1	none (no result: p53 PUMA act, ID4 SMM)
COC(=O)C[C@H]1C(C)(C)C2(Cl)O[C@@]34CC2C(=O)[C@]1(C)C3CC[C@]1(C)C4=CC(=O)O[C@H]1c1ccoc1 (some centres not stated)	none (no result: p53 PUMA act, ID4 SMM)
COc1cccc(-c2cc(C(=O)Nc3ccc(S(=O)(=O)NC(C)=O)cc3)c3ccccc3n2)c1	none
Cc1cc(NC(=O)CSc2nnnn2-c2ccccc2)ccc1Cl	none
CC(=O)c1ccc(-n2c(CCC(=O)O)ccc2-c2ccc(F)cc2)cc1	none
O=C(CSc1n[nH]c(-c2ccccc2)n1)Nc1sc2c(c1C(=O)Nc1ccccc1)CCCC2	none
O=C(CSc1nnc(-c2ccccc2)o1)Nc1cccc(Br)c1	p53 PUMA act 102
COC(=O)c1cn(CCCNC(=O)[C@H](Cc2ccccc2)NS(=O)(=O)c2ccc(C)cc2)nn1	ID4 SMM active (no result: p53 PUMA act, STK33 kin inh)
Cc1cc(C)nc(SCC(=O)Nc2cccc(C(=O)O)c2)n1	ID4 SMM active
CCC(=O)Nc1cccc(NC(=O)COc2ccc3ccccc3c2)c1	p53 PUMA act 94
CC(C)CC(NC(=O)OCC1c2ccccc2-c2ccccc21)C(=O)O (configuration not stated)	p53 PUMA act 64 (no result: STK33 kin inh)
O=C(NCc1ccc(F)cc1)[C@H]1C[C@H]2C(=O)N[C@@H](Cc3ccccc3)C(=O)N2[C@H]1c1ccc(O)cc1	none (no result: p53 PUMA act, ID4 SMM)
CCCCCC(=O)Cc1cc(O)c(O)c2c1C(=O)Oc1cc(O)c(C(=O)O)c(CCCCC)c1O2	none (no result: p53 PUMA act, ID4 SMM)
O=C(CSc1nnc(-c2ccc(Br)cc2)o1)Nc1ccccc1Cl	p53 PUMA act 75
O=C(Cn1ccc([N+](=O)[O-])n1)Nc1cc(F)ccc1F	none
O=C(Nc1ccccc1C(=O)O)c1ncn[nH]1	none
COc1ccc(NC(=O)c2ccccc2NC(=O)COc2ccc(Cl)cc2)cc1	none
CO[C@H]1O[C@H](CO)[C@@H](OC(=O)Nc2ccc3c(c2)OCO3)[C@@H]2OC(=O)[C@H](Cc3ccccc3)C/C=C/C[C@@H](Cc3ccccc3)C(=O)O[C@@H]12	none (no result: p53 PUMA act, ID4 SMM)
NS(=O)(=O)c1ccc(NC(=S)NCc2cccnc2)cc1	none
CCc1ccc(OCC(=O)Nc2ccccc2C(=O)OC)c(Br)c1	p53 PUMA act 59
Cc1[nH]c(=O)[nH]c(=O)c1NS(=O)(=O)c1ccc2c(c1)CCCC2	none
CC1(C)CC[C@]2(C(=O)O)CC[C@]3(C)C(=CCC4[C@@]5(C)CC[C@H](O[C@@H]6O[C@H](C(=O)O)[C@@H](O[C@@H]7OC[C@@H](O)[C@H](O)[C@H]7O)[C@H](O)[C@H]6O)C(C)(C)C5CC[C@]43C)C2C1 (some centres not stated)	none (no result: ID4 SMM)
O=C(COc1ccc(Br)cc1)Nc1cccc(-c2nc3ncccc3o2)c1	p53 PUMA act 73
O=C(c1cccs1)n1nc(-c2ccccc2)nc1NCc1ccco1	p53 PUMA act 86
O=C(NCc1ccc(F)cc1)[C@H]1C[C@H]2C(=O)N[C@@H](Cc3ccccc3)C(=O)N2[C@H]1c1cccc(OCCO)c1	ID4 SMM active (no result: p53 PUMA act)
Cc1ccc(-c2cnc3c(c2)C(=O)N([C@@H](C)CO)C[C@H](C)[C@@H](CN(C)C)O3)cc1	none (no result: p53 PUMA act, STK33 kin inh)
Cc1ccc(S(=O)(=O)N2CCCC(C(=O)Nc3ccc4c(c3)OCCO4)C2)cc1 (configuration not stated)	none
CC(=O)NCCNC(=O)c1cc2ccccc2oc1=O	none
CCn1ccc(CNC(=O)Nc2cccc(C(F)(F)F)c2)n1	none
CCOC(=O)c1ccc(COc2ccc(-c3cnc4ccccc4n3)cc2)o1	p53 PUMA act 129.9
